Results from PubChem BioAssay AID1345083 (National Center for Advancing Translational Sciences (NCATS), 2018).
Out of some 94,000 compounds screened, about 6,200 (6.6%) were called active. About 31% were inconclusive and are not listed. The call rests on the fitted dose curve; in most records, active means well fitted inhibition curve with a large enough effect; inconclusive means small, poorly fitted or top-dose-only effect; inactive means flat fitted curve, though single readings scatter. Many of the other results were omitted from the sample, so actives are more common in it than they were.

Assay: Cytotoxic Profiling in HEK 293 Cell Line of Diverse Libraries Using Quantitative High-Throughput Screening; further: nearly all actives have a fitted effect of over 60% in size
Conditions: HEK 293 viability, ATP luminescence (CellTiter-Glo), 48-72 h; series mostly up to 115 µM; activity change, negative = cytotoxicity: at the top concentration
Source text: Cell-based phenotypic screening is a commonly used approach to discover biological pathways, novel drug targets, chemical probes and high-quality hit-to-lead molecules. Many hits identified from high-throughput screening campaign are ruled out through a series of follow-up potency, selectivity/specificity, and cytotoxicity assays. Prioritization of molecules with little or no cytotoxicity for a more in-depth downstream evaluation influence the future direction of projects, so cytotoxicity profiling of the screening libraries at early stage is essential for increasing the likelihood of candidate success. In this study, we analyzed results from a cell-based cytotoxicity screening campaign, comprising nearly 10,000 compounds in NCATS annotated libraries, and over 100,000 compounds in a diversity library, evaluated in four normal cell lines (HEK 293, NIH 3T3, CRL-7250 and HaCat) and a cancer cell line (KB 3-1, a HeLa subline) with overall screening outcomes, hit rates, pan-activity and selectivity. For the annotated library, we also examined the primary targets and mechanistic pathways regularly associated with cell death. To our knowledge, this is the first study to use high-throughput screening to profile large libraries for cytotoxicity assessment in both normal and cancer cell lines. In summary, the results generated here constitutes a valuable resource for the scientific community and provides insight on identifying cytotoxic compounds with particular mechanisms of action, and prioritizing compounds with suitable cytotoxicity profile for further evaluation.
HEK 293 cells were seeded into white 1536-well plates using a Multidrop Combi peristaltic dispenser (ThermoFisher, Waltham, MA) at a density of 250 cells/well in 5 uL of medium respectively. A pintool (Kalypsys) was used to transfer 23 nL of compound solution to the 1536-well assay plates. After 48 or 72 hr incubation at 37 degree Celsius, 5% CO2 and 95% humidity, 2.5 uL of CellTiter-Glo (Promega) was dispensed into each well using a dispenser (Aspect Automation, St. Paul, MN) with solenoid valves (Lee Valves, Westbrook CT). Plates were left at room temperature for 10 min before imaging the ATP-coupled luminescence using a ViewLux microplate imager (PerkinElmer, Waltham, MA).
On the % scale 0 is the no-effect control and ±100 the full control effect; potency means the concentration at half of the fitted maximal effect.

SMILES	activity change, negative = cytotoxicity	Potency	outcome
Cc1cccc(CC(=O)N2[C@H]3CC[C@@H]2c2cnc(C)nc2C3)c1	–	–	inactive
COc1cc2c(cc1OCc1ccncc1)NC(=O)C21CCN(c2ncc(F)cn2)CC1	–	50.1 µM (active)	–
CC(C)C(=O)N1CCC2(CC1)NCc1ccccc1-n1ccnc12	-12.3% (inactive)	–	–
CCC(CC)c1cc([C@H]2CN3CC[C@H]2C[C@@H]3CNS(=O)(=O)Cc2ccccc2)nc(-c2ccncc2)n1	–	31.6 µM (active)	–
FC(F)(F)CN1C2CCC1CN(c1ccc(C(F)(F)F)nc1)C2	-14.1% (inactive)	–	–
O=C1CC2CCN(Cc3cccnc3)CC2CCN1 (centres undefined)	–	–	inactive [at 172 µM]
Cc1ccccc1OCC(=O)N1CCN(Cc2ccc(=O)n(C)c2)CC1	-19.9% (inactive)	–	–
COc1cc2c(cc1OCc1ccccc1)NC(=O)C21CCN(C(=O)C(C)C)CC1	–	89.1 µM (active)	–
C=CCOc1c(Cl)cc(CNC(C)Cn2cccn2)cc1OC (centres undefined)	-12.6% (inactive)	–	–
CCC(CC)c1cc([C@H]2CN3CC[C@H]2C[C@@H]3CNC(=O)NCc2ccccc2)nc(-c2ccncc2)n1	–	28.2 µM (active)	–
CC1=NOC2(CCN(Cc3cncs3)C2)C1 (centres undefined)	–	–	inactive [at 172 µM]
CCCCc1cn(C[C@H]2CC3CCN2C[C@@H]3C(=O)NCc2ccccc2)nn1 (some centres undefined)	-1.65% [at 172 µM] (inactive)	–	–
O=C(Cc1ccccc1)N1[C@H]2CC[C@@H]1c1cnc(-c3ccc(F)cc3)nc1C2	–	28.2 µM (active)	–
O=C(O)COCC(=O)N1C[C@@H]2C[C@H](C1)c1c(-c3ccc4ccccc4c3)ccc(=O)n1C2	-2.71% [at 172 µM] (inactive)	–	–
CC(C)N1CC2CCC(C1)N2C(=O)N1CCCC1	4.58% [at 172 µM] (inactive)	–	–
FC(F)(F)CN1C2CCC1CN(c1ccc(Cl)nn1)C2	–	–	inactive
O=C1NC2(Cc3ccccc31)CN(Cc1ccncc1)C2	–	–	inactive [at 172 µM]
CNC(C)c1ccc(Cl)cc1 (centres undefined)	-18.1% [at 230 µM] (inactive)	–	–
Cc1ncc2c(n1)C[C@@H]1CC[C@H]2N1C(=O)c1ccccn1	-3.35% (inactive)	–	–
O=C1NC2(Cc3ccccc31)CN(CC1CC1)C2	–	–	inactive [at 230 µM]
CCCS(=O)(=O)NC[C@H]1C[C@@H]2CCN1C[C@@H]2c1cc(C2CCCC2)nn1C	-26.7% [at 172 µM] (inactive)	–	–
COc1cc2c(cc1Oc1ccccc1)NC(=O)C21CCN(c2ccnc(C)n2)CC1	–	63.1 µM (active)	–
Cc1nc(C)c(C(=O)N2[C@H]3CC[C@@H]2c2cnc(-c4ccccc4)nc2C3)s1	–	39.8 µM (active)	–
O=C(c1ccc2c(c1)CCO2)N1C[C@@H](c2ccc(F)cc2)[C@@H]2[C@H]1C1CCN2CC1	–	–	inactive
COc1ccc([C@@H]2CN(C(=O)c3c(C)noc3C)[C@@H]3C4CCN(CC4)[C@@H]32)cc1	-7.87% (inactive)	–	–
O=C(NC1CCCCC1)N1C[C@@H]2C[C@H](C1)c1c(-c3ccccc3F)ccc(=O)n1C2	-25.2% [at 172 µM] (inactive)	–	–
COc1cc2c(cc1OC1CCCC1)NC(=O)C21CCN(c2nccs2)CC1	–	89.1 µM (active)	–

SMILES	activity change, negative = cytotoxicity	Potency	outcome
COc1ccc(-c2cn(C[C@H]3C[C@@H]4CCN3C[C@@H]4C(=O)NCc3ccccc3)nn2)cc1	-21% [at 172 µM] (inactive)	–	–
C#C[C@H]1CN2CC[C@H]1C[C@@H]2CNC(=O)C1CC1	-2.38% [at 230 µM] (inactive)	–	–
COc1cc2c(cc1-c1ccncc1)NC(=O)C21CCN(C(C)=O)CC1	-19.9% [at 172 µM] (inactive)	–	–
Cn1cnc(S(=O)(=O)N2[C@H]3CC[C@@H]2c2cnc(-c4ccc(F)cc4)nc2C3)c1	-5.79% (inactive)	–	–
COc1cc2c(cc1OCc1ccncc1)NC(=O)C21CCN(c2ncccn2)CC1	–	100 µM (active)	–
O=[S+]1([O-])NCC2(CCN(Cc3cccnc3)C2)Oc2ncccc21 (centres undefined)	–	–	inactive
CCCNC(=O)OC[C@H]1C[C@@H]2CCN1C[C@@H]2c1cc(-c2ccc(OC)c(OC)c2)nn1C	-12.2% (inactive)	–	–
Cc1noc(C)c1C(=O)N1C2CCC1CN(Cc1cccnc1)C2	-29.8% (inactive)	–	–
COc1cccc([C@H]2CN(c3cc(C)nc(N)n3)[C@@H]3C4CCN(CC4)[C@H]23)c1	-20.8% (inactive)	–	–
C#C[C@H]1CN2CC[C@H]1C[C@@H]2COC(=O)Nc1cc(OC)cc(OC)c1	–	100 µM (active)	–
Cc1ccc(S(=O)(=O)NC[C@H]2C[C@@H]3CCN2C[C@@H]3CN2CCSCC2)cc1	0.97% [at 172 µM] (inactive)	–	–
O=C(Cc1cccc(F)c1)N1[C@H]2CC[C@@H]1c1cnc(-c3ccccc3)nc1C2	-17.9% (inactive)	–	–
CCCS(=O)(=O)N1C[C@@H]2C[C@H](C1)c1ccc(-c3ccccc3C)c(=O)n1C2	–	–	inactive [at 172 µM]
COc1cc2c(cc1Oc1cccc(N(C)C)c1)NC(=O)C21CCN(Cc2ccccn2)CC1	–	44.7 µM (active)	–
Cc1ccc(S(=O)(=O)NC[C@H]2C[C@@H]3CCN2C[C@@H]3CN2CCN(c3ncccn3)CC2)cc1	-6.41% (inactive)	–	–
Cc1ccc([C@@H]2CN(C(=O)c3ccco3)[C@@H]3C4CCN(CC4)[C@@H]32)cc1	-13.1% (inactive)	–	–
CCOc1ccc(C(=O)N2CCC3(CC2)c2nccn2-c2ccccc2CN3C)cc1	-21.5% (inactive)	–	–
Cc1ccc2c(n1)N(C)[C@H](CO)CCN(C1CCCC1)C2	-1.63% [at 230 µM] (inactive)	–	–
O=C(c1ccncc1)N1C[C@@H]2C[C@H](C1)c1ccc(C3CCCCC3)c(=O)n1C2	-2.59% [at 172 µM] (inactive)	–	–
O=[N+]([O-])c1ccc(N2CC3CCC(C2)N3CC(F)(F)F)nc1	–	–	inactive
CC(=O)N1CC2(CCN(Cc3cccnc3)C2)Cc2ccccc21 (centres undefined)	-16.8% (inactive)	–	–
Cc1ncc2c(n1)C[C@@H]1CC[C@H]2N1S(=O)(=O)c1ccc(F)cc1	-9.05% (inactive)	–	–
O=[S+]1([O-])NC2(CCN(CC3CCOCC3)C2)COc2ccncc21 (centres undefined)	–	–	inactive
COC(=O)c1ccc(NC(=O)N2[C@H]3CC[C@@H]2c2cnc(-c4ccc(F)cc4)nc2C3)cc1	–	44.7 µM (active)	–
O=C(c1cocn1)N1C[C@H](c2cccc(F)c2F)[C@@H]2[C@H]1C1CCN2CC1	–	–	inactive
CCS(=O)(=O)N1[C@H]2CC[C@@H]1c1cnc(C)nc1C2	–	–	inactive
CC(C)N1CCN(C(=O)Cc2cccn2-c2ccc(F)cc2)CC1	-18.2% (inactive)	–	–
